# Like-named read-outs stand apart in the source and are kept apart here.
# Key:
# [1] = test system: PKN3; set-up: species or system human, MV4-11 + K-562 + COLO205 + SK-N-BE2 + OVCAR-8; details: read-out: apparent Kd, n = 1;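 as to IC50: NanoBRET target engagement in HEK293T cells transiently expressing full-length PKN3 with C-terminal NanoLuc, displacement of fluorescent tracer K5 (500 nM), BRET read after 2 h equilibration at 37 °C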
# [2] = test system: PKN3; details: hek293t cells;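 as to IC50: NanoBRET target engagement in HEK293T cells transiently expressing full-length PKN3 with C-terminal NanoLuc, displacement of fluorescent tracer K5 (500 nM), BRET read after 2 h equilibration at 37 °C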
# [3] = test system: AAK1; set-up: species or system human, MV4-11 + K-562 + COLO205 + SK-N-BE2 + OVCAR-8; details: read-out: apparent Kd, n = 1
# [4] = test system: BMP2K; set-up: species or system human, MV4-11 + K-562 + COLO205 + SK-N-BE2 + OVCAR-8; details: read-out: apparent Kd, n = 1
# [5] = test system: CLK1; set-up: species or system human, MV4-11 + K-562 + COLO205 + SK-N-BE2 + OVCAR-8; details: read-out: apparent Kd; compound concentrations:100 nM and 1000 nM (sheet 'Samples'); n = 1
# [6] = test system: CLK4; set-up: species or system human, MV4-11 + K-562 + COLO205 + SK-N-BE2 + OVCAR-8; details: read-out: apparent Kd; compound concentrations:100 nM and 1000 nM (sheet 'Samples'); n = 1
# [7] = test system: CSNK2A1;CSNK2A3; set-up: species or system human, MV4-11 + K-562 + COLO205 + SK-N-BE2 + OVCAR-8; details: read-out: apparent Kd, n = 1
# [8] = test system: CSNK2A2; set-up: species or system human, MV4-11 + K-562 + COLO205 + SK-N-BE2 + OVCAR-8; details: read-out: apparent Kd, n = 1
# [9] = test system: FLT4; set-up: species or system human, MV4-11 + K-562 + COLO205 + SK-N-BE2 + OVCAR-8; details: read-out: apparent Kd, n = 1
# [10] = test system: GAK; set-up: species or system human, MV4-11 + K-562 + COLO205 + SK-N-BE2 + OVCAR-8; details: read-out: apparent Kd, n = 1
# [11] = test system: MELK; set-up: species or system human, MV4-11 + K-562 + COLO205 + SK-N-BE2 + OVCAR-8; details: read-out: apparent Kd; compound concentrations:100 nM and 1000 nM (sheet 'Samples'); n = 1
# [12] = test system: NUAK1; set-up: species or system human, MV4-11 + K-562 + COLO205 + SK-N-BE2 + OVCAR-8; details: read-out: apparent Kd; compound concentrations:100 nM and 1000 nM (sheet 'Samples'); n = 1
# [13] = test system: PRKAG1; set-up: species or system human, MV4-11 + K-562 + COLO205 + SK-N-BE2 + OVCAR-8; details: read-out: apparent Kd, n = 1
# [14] = molecular target: Q6ZSR9 (human, UniProt Q6ZSR9); set-up: species or system MV4-11 + K-562 + COLO205 + SK-N-BE2 + OVCAR-8; details: read-out: apparent Kd, n = 1
# Q6ZSR9, sequence (Q6ZSR9 whole entry, looked up): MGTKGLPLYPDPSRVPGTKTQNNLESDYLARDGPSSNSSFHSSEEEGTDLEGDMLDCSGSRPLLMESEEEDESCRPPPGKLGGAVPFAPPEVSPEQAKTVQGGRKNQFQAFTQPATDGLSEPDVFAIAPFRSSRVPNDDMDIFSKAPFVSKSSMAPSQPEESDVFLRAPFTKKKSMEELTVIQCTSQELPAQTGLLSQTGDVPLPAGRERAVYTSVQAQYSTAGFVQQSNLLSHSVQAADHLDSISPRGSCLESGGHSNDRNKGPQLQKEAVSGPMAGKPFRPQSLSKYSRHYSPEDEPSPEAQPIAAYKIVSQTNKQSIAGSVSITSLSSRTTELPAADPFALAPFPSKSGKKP
# [15] = test system: RET; set-up: species or system human, MV4-11 + K-562 + COLO205 + SK-N-BE2 + OVCAR-8; details: read-out: apparent Kd; compound concentrations:100 nM and 1000 nM (sheet 'Samples'); n = 1
# [16] = test system: SIK2; set-up: species or system human, MV4-11 + K-562 + COLO205 + SK-N-BE2 + OVCAR-8; details: read-out: apparent Kd, n = 1
# [17] = test system: GSK3A; set-up: species or system human, MV4-11 + K-562 + COLO205 + SK-N-BE2 + OVCAR-8; details: read-out: apparent Kd, n = 1
# [18] = test system: GSK3B; set-up: species or system human, MV4-11 + K-562 + COLO205 + SK-N-BE2 + OVCAR-8; details: read-out: apparent Kd, n = 1
# [19] = test system: PAK4; set-up: species or system human, MV4-11 + K-562 + COLO205 + SK-N-BE2 + OVCAR-8; details: read-out: apparent Kd, n = 1
# [20] = test system: PKN1; set-up: species or system human, MV4-11 + K-562 + COLO205 + SK-N-BE2 + OVCAR-8; details: read-out: apparent Kd; compound concentrations:100 nM and 1000 nM (sheet 'Samples'); n = 1
# [21] = compound concentrations:100 nM and 1000 nM (sheet 'Samples')
structure (smiles),measurement,setting,value
Cc1cccc2c(-c3ccncn3)c(-c3ccc(F)cc3)nn12 [GW515532X],potency estimated from few doses,"[1]; compound concentrations: 100 nM and 1000 nM (sheet 'Samples'), CATDS: 0.37134711180045199",663 nM
same,IC50,"[2]; read-out: Average, SD, n = 3",26700 nM
same,IC50,[2]; read-out: Rep 1,78800 nM
same,IC50,[2]; read-out: Rep 2,922 nM
same,IC50,[2]; read-out: Rep 4,257 nM
CNC(=O)c1ccccc1Nc1nc(Nc2ccc(N3CCOCC3)cc2)ncc1Cl.Cl [GSK1576028A],potency estimated from few doses,[3]; [21],142 nM
same,potency estimated from few doses,[4]; [21],1140 nM
same,potency estimated from few doses,[5],260 nM
same,potency estimated from few doses,[6],321 nM
same,potency estimated from few doses,[7]; [21],59.3 nM
same,potency estimated from few doses,[8]; [21],24.4 nM
same,potency estimated from few doses,[9]; [21],309 nM
same,potency estimated from few doses,[10]; [21],90.3 nM
same,potency estimated from few doses,[11],2220 nM
same,potency estimated from few doses,[12],92.2 nM
same,potency estimated from few doses,[13]; [21],461 nM
same,potency estimated from few doses,[14]; [21],116 nM
same,potency estimated from few doses,[15],93.9 nM
same,potency estimated from few doses,[16]; [21],611 nM
Fc1ccc(-c2c(-c3ccncc3)[nH]c3cccnc23)cc1 [RO1153853-000],potency estimated from few doses,"[1]; compound concentrations: 100 nM and 1000 nM (sheet 'Samples'), CATDS: 0.27237296502427",55.8 nM
same,IC50,"[2]; read-out: Average, SD, n = 4",2360 nM
same,IC50,[2]; read-out: Rep 1,8030 nM
same,IC50,[2]; read-out: Rep 2,951 nM
same,IC50,[2]; read-out: Rep 3,164 nM
same,IC50,[2]; read-out: Rep 4,295 nM
NCCNS(=O)(=O)c1ccc(-c2ccnc3[nH]ccc23)cc1 [GSK977617A],potency estimated from few doses,[3]; [21],429 nM
same,potency estimated from few doses,[4]; [21],817 nM
same,potency estimated from few doses,[5],294 nM
same,potency estimated from few doses,[6],413 nM
same,potency estimated from few doses,[7]; [21],782 nM
same,potency estimated from few doses,[8]; [21],766 nM
same,potency estimated from few doses,[9]; [21],1050 nM
same,potency estimated from few doses,[10]; [21],280 nM
same,potency estimated from few doses,[17]; [21],257 nM
same,potency estimated from few doses,[18]; [21],361 nM
same,potency estimated from few doses,[11],866 nM
same,potency estimated from few doses,[12],1100 nM
same,potency estimated from few doses,[19]; [21],652 nM
same,potency estimated from few doses,[20],485 nM
same,potency estimated from few doses,[1]; [21],444 nM
same,potency estimated from few doses,[14]; [21],450 nM
same,potency estimated from few doses,[15],569 nM
same,potency estimated from few doses,[16]; [21],560 nM
Cc1ccc2c(-c3ccncc3)c(-c3ccc(F)cc3)nn2c1.Cl [GW461484A],potency estimated from few doses,[3]; [21],767 nM
same,potency estimated from few doses,[4]; [21],1900 nM
same,potency estimated from few doses,[5],548 nM
same,potency estimated from few doses,[7]; [21],1550 nM
same,potency estimated from few doses,[8]; [21],2220 nM
same,potency estimated from few doses,[9]; [21],1320 nM
same,potency estimated from few doses,[10]; [21],319 nM
same,potency estimated from few doses,[17]; [21],434 nM
same,potency estimated from few doses,[18]; [21],493 nM
same,potency estimated from few doses,[12],1590 nM
same,potency estimated from few doses,[19]; [21],888 nM
same,potency estimated from few doses,[20],2010 nM
same,potency estimated from few doses,[1]; [21],1390 nM
same,potency estimated from few doses,[13]; [21],560 nM
same,potency estimated from few doses,[14]; [21],942 nM
same,potency estimated from few doses,[15],683 nM
same,potency estimated from few doses,[16]; [21],696 nM
Cc1cccc(-c2nc(Nc3ccncc3)c3sccc3n2)n1 [GW869641X],potency estimated from few doses,[1]; [21],97.8 nM
same,IC50,"[2]; read-out: Average, SD, n = 3",1580 nM
same,IC50,[2]; read-out: Rep 1,4190 nM
same,IC50,[2]; read-out: Rep 2,472 nM
same,IC50,[2]; read-out: Rep 4,87.1 nM
CN(c1ccc(NC(=O)N2CCN(CCCN3CCOCC3)CC2)cc1)c1ccnc(Nc2ccc(CS(C)(=O)=O)cc2)n1.Cl [GW830899A],potency estimated from few doses,"[3]; compound concentrations: 100 nM and 1000 nM (sheet 'Samples'), CATDS: 3.8742372830354199E-2",411 nM
same,potency estimated from few doses,"[4]; compound concentrations: 100 nM and 1000 nM (sheet 'Samples'), CATDS: 2.31268992433276E-2",1070 nM
same,potency estimated from few doses,"[7]; compound concentrations: 100 nM and 1000 nM (sheet 'Samples'), CATDS: 1.98938138742078E-2",1550 nM
same,potency estimated from few doses,"[8]; compound concentrations: 100 nM and 1000 nM (sheet 'Samples'), CATDS: 2.19439033786193E-2",1210 nM
same,potency estimated from few doses,"[9]; compound concentrations: 100 nM and 1000 nM (sheet 'Samples'), CATDS: 1.9888583471378E-2",1550 nM
same,potency estimated from few doses,"[10]; compound concentrations: 100 nM and 1000 nM (sheet 'Samples'), CATDS: 3.3242042513279398E-2",528 nM
same,potency estimated from few doses,"[17]; compound concentrations: 100 nM and 1000 nM (sheet 'Samples'), CATDS: 3.3329188882870099E-2",525 nM
same,potency estimated from few doses,"[18]; compound concentrations: 100 nM and 1000 nM (sheet 'Samples'), CATDS: 2.6554458888549098E-2",796 nM
same,potency estimated from few doses,"[19]; compound concentrations: 100 nM and 1000 nM (sheet 'Samples'), CATDS: 2.0205846564267299E-2",1490 nM
same,potency estimated from few doses,"[1]; compound concentrations: 100 nM and 1000 nM (sheet 'Samples'), CATDS: 1.8045605554117099E-2",2080 nM
same,potency estimated from few doses,"[13]; compound concentrations: 100 nM and 1000 nM (sheet 'Samples'), CATDS: 2.3560969184091798E-2",1020 nM
same,potency estimated from few doses,"[14]; compound concentrations: 100 nM and 1000 nM (sheet 'Samples'), CATDS: 2.6002877269984698E-2",831 nM
same,potency estimated from few doses,"[16]; compound concentrations: 100 nM and 1000 nM (sheet 'Samples'), CATDS: 2.0988983059189802E-2",1350 nM
Cc1cccc(Nc2nc(N[C@H]3CCCC[C@H]3N)ncc2C(N)=O)c1.Cl [GSK986310C],potency estimated from few doses,[19]; [21],322 nM

# From paper PMC11062922 (Nature Chemical Biology, 2023)
